Experimental data taken from PubChem BioAssay (NCATS).
Several values for one entry are separate records, joined by “and”; a condition that tells them apart may be missing. Equal entries are not always repeated. Inconclusive results are not listed. Activity calls are given as the source filed them. Unless noted, calls follow the shape of the dose curve; as a rule, active = well fitted curve in the direction sought with a large enough effect; inconclusive = small, poorly fitted or top-dose-only effect, or another doubt; inactive = no such curve, though single readings can be large; an effect the other way counts as inactive or inconclusive.

Tests used:
[1] = S16 Schwann cell viability assay (CellTiter-Glo assay) (AID 624031);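 also: cellular ATP luminescence as a viability measure; plate controls were DMSO-treated cells for no effect and cell-free wells for full effect; nearly all actives have a fitted effect of over 70% in size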
Summary of the method: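 This viability control uses native rat S16 Schwann cells grown in DMEM plus 10% FBS. After a 24 h compound treatment at 37 °C, CellTiter-Glo luminescence reports ATP content, scaled against DMSO-treated and cell-free wells.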

[2] = S16 Schwann cell PMP22 intronic element firefly luciferase assay (AID 624032); also: nearly all actives have a fitted effect of over 30% in size; also: potency is read from the fitted curve at half-maximal effect
Summary of the method: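 Rat S16 Schwann cells stably carrying firefly luciferase driven by a PMP22 intronic element, in 10% FBS, treated 24 h at 37 C. ONE-Glo luminescence normalized to PTC124 control and DMSO (0%); curves classed by r2, magnitude and activity.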

[3] = target: Glutaminase kidney isoform, mitochondrial (Homo sapiens) (UniProt O94925); assay: qHTS for Inhibitors of Glutaminase (GLS): LOPAC Validation (AID 624146); also: nearly all actives have a fitted effect of over 60% in size; also: potency is read from the fitted curve at half-maximal effect
Sequence of Glutaminase kidney isoform, mitochondrial (Homo sapiens) (O94925 whole entry, looked up, canonical isoform): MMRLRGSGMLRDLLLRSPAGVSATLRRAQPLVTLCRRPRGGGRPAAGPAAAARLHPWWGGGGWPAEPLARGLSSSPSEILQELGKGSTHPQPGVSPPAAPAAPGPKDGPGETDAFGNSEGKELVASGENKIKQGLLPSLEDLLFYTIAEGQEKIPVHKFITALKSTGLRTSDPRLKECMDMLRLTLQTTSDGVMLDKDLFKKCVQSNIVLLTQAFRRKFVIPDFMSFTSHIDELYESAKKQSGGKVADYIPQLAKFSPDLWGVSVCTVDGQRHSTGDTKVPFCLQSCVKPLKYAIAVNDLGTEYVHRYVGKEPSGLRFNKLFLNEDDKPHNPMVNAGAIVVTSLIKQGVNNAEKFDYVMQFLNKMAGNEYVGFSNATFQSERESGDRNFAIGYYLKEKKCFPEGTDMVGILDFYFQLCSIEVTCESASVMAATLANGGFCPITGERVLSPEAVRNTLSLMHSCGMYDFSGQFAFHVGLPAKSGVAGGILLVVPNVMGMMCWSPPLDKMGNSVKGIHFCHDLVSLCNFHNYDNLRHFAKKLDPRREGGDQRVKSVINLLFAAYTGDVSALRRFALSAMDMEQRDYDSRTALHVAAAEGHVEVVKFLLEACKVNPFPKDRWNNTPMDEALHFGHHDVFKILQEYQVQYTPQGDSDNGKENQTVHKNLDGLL
Summary of the method: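 hKGA; 45 mM KH2PO4 pH 8.2 + 0.02% Tween-20; cpd via pin tool; 1 mM Gln soln; GluOx/HRP/Amplex Red; RT 30 min; fluor. t0 & final.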

[4] = qHTS of Trypanosoma Brucei Inhibitors: LOPAC Validation (AID 624147); also: 0% is about no effect
Summary of the method: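 Screened from lowest to highest concentration, compounds were pinned into TbPYK/substrate mixtures, and ADP (130 uM final) was added. Plates sat at room temperature for 45 min prior to Kinase-Glo Plus detection by luminescence.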

[5] = target: Glucagon-like peptide 1 receptor (Homo sapiens) (UniProt P43220); assay: qHTS of GLP-1 Receptor Agonists: LOPAC Validation (AID 624148);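 also: 0% is about no effect; higher luminescence signal means agonism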
Sequence of Glucagon-like peptide 1 receptor (Homo sapiens) (P43220 whole entry, looked up): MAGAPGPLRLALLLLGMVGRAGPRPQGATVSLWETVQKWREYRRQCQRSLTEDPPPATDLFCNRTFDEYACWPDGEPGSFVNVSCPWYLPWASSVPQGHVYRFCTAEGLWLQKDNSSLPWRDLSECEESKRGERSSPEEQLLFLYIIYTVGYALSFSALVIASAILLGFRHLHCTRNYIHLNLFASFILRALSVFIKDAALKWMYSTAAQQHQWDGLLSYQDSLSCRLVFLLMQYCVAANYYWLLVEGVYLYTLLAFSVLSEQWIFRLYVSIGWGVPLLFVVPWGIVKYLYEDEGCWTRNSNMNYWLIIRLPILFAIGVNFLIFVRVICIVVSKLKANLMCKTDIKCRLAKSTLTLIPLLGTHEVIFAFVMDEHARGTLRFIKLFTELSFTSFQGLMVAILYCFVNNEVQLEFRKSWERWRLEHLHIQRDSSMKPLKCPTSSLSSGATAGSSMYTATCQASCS
Summary of the method: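 HEK293 cells stably co-expressing GLP-1R and a cAMP-responsive luciferase reporter, plated 12 hours before compound, then incubated 4-6 hr at 37 deg C. Luminescence read 12 min after detection reagent.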

[6] = qHTS of Nrf2 Activators: LOPAC Validation (AID 624149); also: 0% is about no effect
Summary of the method: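 AREc32_Fluc cells, 1000/well in OPTI-MEM with 5% FBS, grown overnight, then exposed to compounds for 24 hr at 37 deg C, 5% CO2. ARE-driven firefly luciferase read by Steady-Glo luminescence after 30 min at RT.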

[7] = HTS Assay for Allosteric Antagonists of the Human D2 Dopamine Receptor: Hit Validation in HTRF (AID 624455);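 also: stable D1 dopamine receptor cell line scored for blocking the D1 response; % is scaled to controls: 0 for no effect and ±100 for the full control effect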
Summary of the method: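 Hit validation in cells stably expressing the D1 dopamine receptor, run in HTRF format. Compounds were tested for their ability to inhibit the D1-mediated response.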

[8] = qHTS assay for small molecule agonists of the antioxidant response element (ARE) signaling pathway (AID 651741; active = well fitted activation curve with a large enough effect in the signal ratio; the % refers to the signal ratio; also: % of control where 0% means no effect)
Summary of the method: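 CellSensor ARE-bla HepG2 cells (2,000/well) carrying ARE-driven beta-lactamase, exposed 16 h at 37 C. LiveBLAzer B/G FRET substrate added for 2 h at room temperature; fluorescence intensity read.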

[9] = qHTS assay for small molecule activators of the p53 signaling pathway (AID 651743; active = well fitted activation curve with a large enough effect in the signal ratio, not every such curve was filed as active; the % refers to the signal ratio; also: % of control where 0% means no effect); conditions: HCT-116 p53RE-bla, beta-lactamase FRET ratio, 16 h; stronger effect = higher value
Summary of the method: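 p53RE-bla HCT-116 cells carrying a beta-lactamase reporter under p53 response elements were exposed to compounds for 16 hours at 37 C. Reporter activity read as fluorescence after 2 hours at room temperature with LiveBLAzer B/G FRET substrate.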

[10] = qHTS assay for small molecule activators of the nuclear factor-kappa B (NF-kB) signaling pathway (AID 651749; active = well fitted activation curve with a large enough effect in the signal ratio; the % refers to the signal ratio; also: % of control where 0% means no effect); conditions: NF-kB-bla ME-180 cells, beta-lactamase FRET ratio, 16 h; stronger effect = higher value
Summary of the method: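 NF-kB-bla ME-180 cells carrying a beta-lactamase reporter under an NF-kB response element, 2,000 cells/well, exposed to compound for 16 hr at 37C; FRET-based beta-lactamase fluorescence read-out of pathway activation.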

[11] = target: Tumor necrosis factor (Homo sapiens) (UniProt P01375); assay: qHTS assay to identify small molecules that stimulate Tumor Necrosis Factor-alpha (TNF-alpha) secretion (AID 651757; active = well fitted curve in the direction sought with a large enough effect in the signal ratio; the % refers to the signal ratio; also: 0% is about no effect)
Sequence of Tumor necrosis factor (Homo sapiens) (P01375 whole entry, looked up): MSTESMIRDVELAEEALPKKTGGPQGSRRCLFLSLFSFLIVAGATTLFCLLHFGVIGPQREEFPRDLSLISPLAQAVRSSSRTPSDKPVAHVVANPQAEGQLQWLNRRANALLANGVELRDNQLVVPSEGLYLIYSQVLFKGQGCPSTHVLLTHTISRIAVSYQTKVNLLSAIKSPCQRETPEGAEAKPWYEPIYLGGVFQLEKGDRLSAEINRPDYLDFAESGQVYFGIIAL
Summary of the method: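 THP-1 cells (3000/well) exposed to compounds 17 hrs at 37 C. Secreted TNF-alpha detected by HTRF with cryptate- and XL665-labeled anti-TNF-alpha antibodies after 3 hr at room temperature.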

[12] = S16 Schwann cell PMP22 intronic element beta-lactamase assay (AID 624044; calls by dose curve; also: nearly all actives have a fitted effect of over 15% in size; also: potency is read from the fitted curve at half-maximal effect)
Summary of the method: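 Rat S16 Schwann cells with beta-Lac driven by a PMP22 intronic element, compound-treated 24 h at 37 °C. LiveBLAzer FRET B/G read: 460 nm normalized to potassium clavulanate vs DMSO; 535 nm FRET as viability; concentration-effect curves classified.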

[13] = qHTS assay for small molecule disruptors of the mitochondrial membrane potential - 5 hr assay (AID 651755; calls by dose curve; also: nearly all actives have a fitted effect of over 40% in size; also: potency is read from the fitted curve at half-maximal effect)
Summary of the method: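 HepG2 cells (2,000/well), attached overnight, exposed to compound 5 hr at 37C, then Mito-MPS dye 30 min. Fluorescence read for monomers (490/535 nm) and aggregates (540/590 nm).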

[14] = qHTS assay to identify small molecules that stimulate interleukin-8 (IL-8) secretion (AID 651758; active = well fitted activation curve with a large enough effect in the signal ratio; the % refers to the signal ratio; also: 0% is about no effect)
Summary of the method: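 THP-1 cells (2000/well) exposed to compound 16 h at 37 C; secreted IL-8 then detected by HTRF with cryptate- and XL665-labelled anti-IL-8 antibody pair after 1-3 h at room temperature.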

[15] = Cytotoxicity counterscreen for NFkB agonists and antagonists (AID 624476);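 also: potency is read from the fitted curve at half-maximal effect; cells exposed to compound for 48 hours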
[16] = qHTS Assay for Identification of Small Molecule Agonists for NFkB Signaling Pathway. (AID 624478); also: 0% is about no effect
Summary of the method: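 NFkB-bla ME-180 cells carry a beta-lactamase reporter. They received compound plus TNF alpha at 10 pM final (its EC50) for 5 h at 37 C. Reporter activity was read as 460/530 nm emission ratio after 2 h LiveBLAzer substrate loading.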

[17] = qHTS Assay for Identification of Small Molecule Antagonists for NFkB Signaling Pathway. (AID 624479; calls by dose curve;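 also: pathway stimulated with TNF alpha; potency is read from the fitted curve at half-maximal effect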)
[18] = Cell Proliferation Assay against the TMD8 Cell Line (AID 651645); conditions: TMD8 DLBCL cell line proliferation/viability; at 46.1 µM (top of the series) unless noted;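 also: cells exposed to compound for 48 h before reading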
Summary of the method: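 TMD8 cells, 500/well in RPMI with 5% FBS, dosed immediately and grown 48 h at 37 C, 5% CO2. CellTiter-Glo luminescence normalised to DMSO 100% and 9.2 uM bortezomib (final) 0%.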

[19] = qHTS assay for small molecule disruptors of the mitochondrial membrane potential - 1 hr assay (AID 651754; calls by dose curve; also: potency is read from the fitted curve at half-maximal effect; nearly all actives have a fitted effect of over 35% in size)
Summary of the method: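 HepG2 cells, attached overnight, were exposed to compound for 1 hr at 37C, then stained 30 min with a potentiometric dye. Ratio of red aggregate (590nm) to green monomer (535nm) fluorescence reports membrane potential; collapse shifts signal toward green.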

CC(=O)c1ccc(S(=O)(=O)NC(=O)NC2CCCCC2)cc1
inactive: Potency [1] | Potency [2] | Potency [3] | outcome [4] | outcome [5] | outcome [6] | outcome [7] | Potency [8] | activation [9] -2.83% and -1.75% | activation [10] -0.811% and -1.71% | outcome [11]

C[N+](C)(C)CCCCCC[N+](C)(C)C
inactive: Potency [1] | Potency [2] | Potency [3] | outcome [4] | outcome [5] | outcome [6] | outcome [7]

O=c1[nH]cnc2c1ncn2[C@H]1CC[C@@H](CO)O1
inactive: Potency [1] | Potency [2] | Potency [12] | Potency [8] | Potency [13] | outcome [11] | outcome [14]

O=C1NCC2(CCN(CCc3ccccc3)CC2)O1
inactive: Potency [1] | Potency [2] | Potency [12] | outcome [4] | outcome [5] | outcome [6] | outcome [7]

CCN1CCC[C@H]1CNC(=O)c1cc(S(N)(=O)=O)ccc1OC
inactive: Potency [1] | Potency [2] | Potency [3] | outcome [4] | outcome [5] | outcome [6] | outcome [7]

CC1=C(/C=C/C(C)=C/C=C/C(C)=C/C(=O)Nc2ccc(O)cc2)C(C)(C)CCC1
inactive: Potency [1] | outcome [4] | outcome [5] | outcome [6] | outcome [7] | outcome [16]
7.34%: viability (% of control) [18]
active: Potency [2] 4.05 µM | Potency [12] 11.2 µM | Potency [3] 12.6 µM | Potency [15] 20.9 µM | Potency [17] 21.1 µM | Potency [19] 15 µM | Potency [13] 18.8 µM

CCCCCN(C)CCC(O)(P(=O)(O)O)P(=O)(O)O
inactive: Potency [1] | Potency [2] | Potency [12] | Potency [3] | outcome [4] | outcome [5] | outcome [6] | outcome [7]

C[C@@H](O)[C@H]1C(=O)N2C(C(=O)O)=C(S[C@@H]3CN[C@H](C(=O)N(C)C)C3)[C@H](C)[C@H]12
inactive: Potency [1] | Potency [2]

CCN(CC)CCOC(=O)c1ccc(N)cc1
inactive: Potency [1] | Potency [2] | Potency [3] | outcome [4] | outcome [5] | outcome [6] | outcome [7]

CCn1cc(C(=O)O)c(=O)c2ccc(C)nc21
inactive: Potency [1] | Potency [2] | Potency [3] | outcome [4] | outcome [5] | outcome [7] | Potency [8] | activation [10] -0.653% and -1.68%
